Screen size: about 5,500 compounds; about 2,000 (36%) were called active. About 18% were inconclusive and are not listed. Rule as the data show it: active = normalized growth mostly below about 0.91 (no sharp cut-off); inconclusive = no clear call, values can overlap the other calls; inactive = mostly above about 0.92. The list shows a part of the results.
Assay: chemical genetic growth profiling, strain panel (AID 1159580);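 also: tested at 20 µM; growth read once vehicle control cultures reached saturation at 30 °C; 1 = growth at the plate median or of vehicle wells; lower values mean less growth of the strain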
Details: S. cerevisiae deletion strains, growth OD
[1] = locus YGR078C, strain PAC10, active compounds read low
[2] = locus YJL095W, strain BCK1, active compounds read low
[3] = locus YMR307W, strain GAS1, active compounds read low
[4] = locus YPL055C, strain LGE1, active compounds read low

Measured: normalized growth

C=C(C)/C=C1/C=CC(=O)C(C)=C1
inactive: locus YBR229C, strain ROT2, active compounds read low 0.99 | locus YOL012C, strain htz1 0.247
active: locus YBR021W, strain FUR4, active compounds read low 0.466 | locus YCL029C, strain bik1, active compounds read low 0.611 | locus YDL035C, strain GPR1, active compounds read low 0.185 | locus YDL074C, strain BRE1, active compounds read low 0.26 | locus YDL101C, strain DUN1, active compounds read low 0.803 | locus YDL185W, strain tfp1, active compounds read low 0.06 | locus YDL192W, strain arf1, active compounds read low 0.0749 | locus YDR101C, strain arx1, active compounds read low 0.613 | locus YDR162C, strain NBP2, active compounds read low 0.208 | locus YDR318W, strain mcm21, active compounds read low 0.0733 | locus YDR388W, active compounds read low 0.544 | locus YDR502C, strain sam2, active compounds read low 0.0764 | locus YEL061C, strain CIN8, active compounds read low 0.288 | locus YER110C, active compounds read low 0.472 | locus YER155C, strain BEM2, active compounds read low 0.27 | locus YER167W, strain BCK2, active compounds read low 0.151 | locus YGL078C, strain dbp3, active compounds read low 0.0621 | locus YGL086W, strain mad1, active compounds read low 0.0823 | locus YGL248W, strain PDE1, active compounds read low 0.152 | [1] 0.097 | locus YGR135W, strain pre9, active compounds read low 0.129 | locus YGR252W, strain gcn5, active compounds read low 0.264 | locus YHR079C, strain IRE1 (second series), active compounds read low 0.687 | locus YHR094C, strain hxt1, active compounds read low 0.088 | locus YHR129C, strain ARP1, active compounds read low 0.107 | locus YHR200W, strain rpn10, active compounds read low 0.27 | locus YIL066C, strain RNR3, active compounds read low 0.458 | locus YIL073C, strain SPO22, active compounds read low 0.179 | locus YIL125W, strain kgd1, active compounds read low 0.0607 | locus YIR030C, strain dcg1, active compounds read low 0.42 | [2] 0.375 | locus YJL134W, strain LCB3, active compounds read low 0.183 | locus YJL168C, strain set2, active compounds read low 0.203 | locus YJL187C, strain SWE1 (second series), active compounds read low 0.636 | locus YKL068W, active compounds read low 0.0579 | locus YKL085W, strain MDH1 (second series), active compounds read low 0.0777 | locus YKL085W, strain MDH1, active compounds read low 0.0777 | locus YKL190W, strain CNB1, active compounds read low 0.198 | locus YKR001C, strain vps1, active compounds read low 0.0676 | locus YLR039C, strain RIC1, active compounds read low 0.166 | locus YLR058C, strain SHM2, active compounds read low 0.755 | locus YLR102C, strain apc9, active compounds read low 0.0756 | locus YLR262C, strain YPT6, active compounds read low 0.152 | locus YLR268W, strain sec22, active compounds read low 0.076 | locus YLR330W, strain CHS5, active compounds read low 0.0909 | locus YLR371W, strain rom2, active compounds read low 0.0908 | locus YLR418C, strain cdc73, active compounds read low 0.116 | locus YML016C, strain PPZ1, active compounds read low 0.228 | locus YML032C, strain rad52, active compounds read low 0.7 | locus YML124C, strain tub3, active compounds read low 0.174 | locus YMR078C, strain ctf18, active compounds read low 0.0861 | locus YMR223W, strain ubp8, active compounds read low 0.108 | [3] 0.147 | locus YNL067W, strain RPL9B, active compounds read low 0.0907 | locus YNL128W, strain TEP1, active compounds read low 0.229 | locus YNL233W, strain BNI4, active compounds read low 0.188 | locus YNL250W, strain rad50, active compounds read low 0.0988 | locus YNL271C, strain bni1, active compounds read low 0.0645 | locus YNL298W, strain CLA4, active compounds read low 0.06 | locus YNL307C, strain MCK1, active compounds read low 0.0748 | locus YNR052C, strain pop2, active compounds read low 0.748 | locus YOL006C, strain TOP1, active compounds read low 0.202 | locus YOL147C, strain pex11, active compounds read low 0.464 | locus YOR061W, strain CKA2, active compounds read low 0.449 | locus YOR069W, strain VPS5, active compounds read low 0.0688 | locus YOR136W, strain idh2, active compounds read low 0.106 | locus YOR144C, strain elg1, active compounds read low 0.646 | locus YOR184W, strain ser1, active compounds read low 0.0806 | locus YOR316C, strain cot1, active compounds read low 0.0831 | [4] 0.103 | locus YPR119W, strain clb2, active compounds read low 0.0703 | locus YPR141C, strain kar3, active compounds read low 0.0832 | locus YPR163C, strain tif3, active compounds read low 0.0853 | locus YPR167C, strain met16, active compounds read low 0.0692 | strain wtn01, active compounds read low 0.0763

CCOC(=O)c1ncn2c1CN(C)C(=O)c1cc(F)ccc1-2
inactive: locus YAL013W, strain DEP1, active compounds read low 0.994 | locus YAL021C, strain ccr4, active compounds read low 1.01 | locus YAL026C, strain drs2, active compounds read low 1.02 | locus YAL030W, strain snc1, active compounds read low 1.02 | locus YAL040C, strain CLN3, active compounds read low 1 | locus YBL061C, strain skt5, active compounds read low 1.01 | locus YBR009C, strain hhf1, active compounds read low 1.03 | locus YBR023C, strain chs3, active compounds read low 1.02 | locus YBR171W, strain sec66, active compounds read low 1.02 | locus YBR231C, strain swc5, active compounds read low 1.02 | locus YBR279W, strain paf1, active compounds read low 1.01 | locus YCL011C, strain gbp2, active compounds read low 1.01 | locus YCL016C, strain dcc1, active compounds read low 1.02 | locus YCL061C, strain MRC1 (second series), active compounds read low 1 | locus YCL061C, strain MRC1, active compounds read low 1.02 | locus YCL069W, strain vba3, active compounds read low 1.01 | locus YCR088W, strain abp1, active compounds read low 1.02 | locus YDL005C, strain med2, active compounds read low 1.02 | locus YDL040C, strain nat1, active compounds read low 1.02 | locus YDR001C, strain nth1, active compounds read low 1.02 | locus YDR069C, strain doa4, active compounds read low 1.03 | locus YDR137W, strain rgp1, active compounds read low 1 | locus YDR150W, strain NUM1, active compounds read low 1.01 | locus YDR159W, strain sac3, active compounds read low 1.03 | locus YDR195W, strain ref2 1.02 | locus YDR297W, strain sur2, active compounds read low 1.01 | locus YDR334W, strain swr1, active compounds read low 1.02 | locus YDR335W, strain msn5, active compounds read low 1.02 | locus YDR363W, strain ESC2, active compounds read low 0.997 | locus YDR392W, strain spt3, active compounds read low 0.994 | locus YEL003W, strain gim4, active compounds read low 1.02 | locus YEL037C, strain rad23, active compounds read low 1.01 | locus YEL061C, strain CIN8 (second series), active compounds read low 1.02 | locus YER002W, strain NOP16, active compounds read low 0.993 | locus YER015W, strain faa2, active compounds read low 1.01 | locus YER016W, strain bim1, active compounds read low 1.01 | locus YER111C, strain swi4, active compounds read low 1.01 | locus YER155C, strain BEM2 (second series), active compounds read low 1.01 | locus YFR010W, strain ubp6, active compounds read low 1.02 | locus YGL167C, strain pmr1, active compounds read low 1.03 | locus YGL173C, strain kem1, active compounds read low 1.02 | locus YGL227W, strain vid30, active compounds read low 1.02 | locus YGL240W, strain doc1, active compounds read low 1.04 | locus YGL253W, strain hxk2, active compounds read low 1.02 | [1] 1.01 | locus YHR013C, strain ard1, active compounds read low 1.03 | locus YHR027C, strain rpn1, active compounds read low 1.01 | locus YHR030C, strain SLT2, active compounds read low 0.986 | locus YHR079C, strain IRE1, active compounds read low 0.997 | locus YHR142W, strain chs7, active compounds read low 0.972 | locus YJL092W, strain hpr5, active compounds read low 1.02 | locus YJL095W, strain BCK1 (second series), active compounds read low 1.02 | [2] 0.997 | locus YJL115W, strain asf1, active compounds read low 1.02 | locus YJL129C, strain trk1, active compounds read low 1.01 | locus YJL154C, strain vps35, active compounds read low 1.02 | locus YJL164C, strain tpk1, active compounds read low 1.02 | locus YJL166W, strain qcr8, active compounds read low 1.03 | locus YJL187C, strain SWE1, active compounds read low 1.02 | locus YJR066W, strain TOR1, active compounds read low 0.93 | locus YJR075W, strain HOC1, active compounds read low 1 | locus YKL160W, strain elf1, active compounds read low 1.01 | locus YKR026C, strain gcn3, active compounds read low 1.01 | locus YKR091W, strain srl3, active compounds read low 1.01 | locus YLL001W, strain dnm1, active compounds read low 1.01 | locus YLL026W, active compounds read low 1.02 | locus YLL041C, strain sdh2, active compounds read low 1.02 | locus YLR027C, strain aat2, active compounds read low 1.02 | locus YLR113W, strain HOG1, active compounds read low 1.01 | locus YLR221C, strain rsa3, active compounds read low 1.02 | locus YLR258W, strain gsy2, active compounds read low 1.02 | locus YLR262C, strain YPT6 (second series), active compounds read low 1.02 | locus YLR320W, strain mms22, active compounds read low 1.03 | locus YLR342W, strain FKS1, active compounds read low 1.02 | locus YLR357W, strain rsc2, active compounds read low 1.03 | locus YLR370C, strain arc18, active compounds read low 1.02 | locus YLR384C, strain iki3, active compounds read low 1.02 | locus YML120C, strain ndi1, active compounds read low 1 | locus YMR058W, strain fet3, active compounds read low 1.02 | locus YMR125W, strain sto1, active compounds read low 1.03 | locus YMR129W, active compounds read low 1.01 | locus YMR205C, strain PFK2, active compounds read low 1.03 | locus YMR231W, strain pep5, active compounds read low 1.01 | [3] 0.985 | locus YNL071W, strain lat1, active compounds read low 1.01 | locus YNL175C, strain NOP13, active compounds read low 0.999 | locus YNL183C, strain NPR1, active compounds read low 0.938 | locus YNL197C, strain WHI3, active compounds read low 0.999 | locus YNL209W, strain ssb2, active compounds read low 1.02 | locus YNL224C, strain SQS1, active compounds read low 1 | locus YNL248C, strain rpa49, active compounds read low 0.992 | locus YNL322C, strain KRE1 (second series), active compounds read low 1.01 | locus YNR049C, strain mso1, active compounds read low 1.02 | locus YOR001W, strain rrp6, active compounds read low 1.01 | locus YOR070C, strain gyp1, active compounds read low 1.02 | locus YOR080W, strain dia2, active compounds read low 1.02 | locus YOR083W, strain WHI5 (second series), active compounds read low 1.03 | locus YOR083W, strain WHI5, active compounds read low 0.997 | locus YOR106W, strain vam3, active compounds read low 1.01 | locus YOR231W, strain MKK1, active compounds read low 0.983 | locus YOR265W, strain rbl2, active compounds read low 1.02 | locus YOR270C, strain vph1, active compounds read low 1.02 | locus YOR290C, strain snf2, active compounds read low 1.01 | locus YPL051W, strain arl3, active compounds read low 1.01 | [4] 1.01 | locus YPL078C, strain atp4, active compounds read low 1 | locus YPL106C, strain sse1, active compounds read low 1.04 | locus YPL240C, strain hsp82, active compounds read low 1 | locus YPL256C, strain CLN2, active compounds read low 0.973
